Consider 24 molecules from PubChem BioAssay (NCATS).

Inconclusive results are not listed. A call without a number means that no potency is given here. Unmarked numbers belong to inactive results. Active and inactive are the calls of the source. The call rests on the fitted dose curve; in most records, active means well fitted inhibition curve with a large enough effect; inconclusive means small, poorly fitted or top-dose-only effect; inactive means flat fitted curve, though single readings scatter.

Calcium and integrin-binding protein 1 (Homo sapiens), sequence (Q99828 whole entry, looked up): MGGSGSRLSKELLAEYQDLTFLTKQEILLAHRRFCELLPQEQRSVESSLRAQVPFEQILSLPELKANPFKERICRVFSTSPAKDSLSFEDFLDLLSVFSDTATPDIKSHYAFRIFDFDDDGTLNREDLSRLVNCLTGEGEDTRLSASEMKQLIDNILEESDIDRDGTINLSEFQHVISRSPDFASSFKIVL

This test has as its target Calcium and integrin-binding protein 1 (Homo sapiens) (UniProt Q99828). Kind of test: Primary qHTS for Identification of Calcium Integrin Binding Protein 1 (CIB1) Competitor (AID 1508620).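 Further: GST tagged CIB1 binding a fluorescein labelled alphaIIb integrin peptide tracer; top concentration of the series differs between compounds.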 Conditions: CIB1-GST / FITC-alphaIIb peptide fluorescence polarization; series mostly up to 57.7 µM. The procedure, abridged: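 CIB1-GST (1 uM final) and compound incubated 15 min at room temperature before adding FITC-alphaIIb peptide tracer (100 nM final). Competition for binding read by fluorescence polarization (ex 480, em 540) after another 15 min at room temperature.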
On to `COc1cc(C(C)=O)ccc1O[C@@H]1O[C@H](CO[C@@H]2O[C@@H](C)[C@H](O)[C@@H](O)[C@H]2O)[C@@H](O)[C@H](O)[C@H]1O`, for which the Potency result is “inactive”. For `COc1ccccc1CC(C(=O)O)N(C)C(=O)c1ccccc1` (centres undefined), the Potency result was “inactive”.

In the case of `CON(C)C(=O)N1N=C(c2cc(F)ccc2F)S[C@@]1(CCCN)c1ccccc1`, the Potency result was “inactive”. Same read-out and setting: to `CC1(C)NC2N(C1=O)c1ccccc1C2(O)CC(C(=O)O)n1cnc2ccccc2c1=O` (centres undefined) belongs “inactive”; to `CCOC(=O)Nc1nc2ccccc2[nH]1`, “inactive”; to `C=C1[C@@H]2[C@H]3OC(=O)C(=C)[C@@H]3CC[C@@](C)(O)[C@@H]2C[C@@H]1O[C@@H]1O[C@H](CO)[C@@H](O)[C@H](O)[C@H]1O`, “inactive”. For `C=C1CCC2C(C)(COC3OC(COC(=O)CC(=O)O)C(O)C(O)C3O)CCCC2(C)C1CCC1=CCOC1=O` (centres undefined), the Potency entry is “inactive”. For `COc1ccc(C(OC2OC(CO)C(O)C(O)C2O)C(C)O)cc1` (centres undefined), the Potency result was “inactive”. On to `CC(/C=C/[C@]1(O)[C@@]2(C)CO[C@@]1(C)C[C@@H](O)C2)=C\C(=O)O[C@@H]1O[C@H](CO)[C@@H](O)[C@H](O)[C@H]1O`, for which the Potency result was “inactive”. With `C[C@@H]1O[C@@H](O[C@@H]2[C@@H](O)[C@H](O[C@@H]3[C@@H](O)[C@@H](O)[C@H](O[C@H]4[C@H](OC(=O)[C@]56CCC(C)(C)C[C@H]5C5=CCC7[C@@]8(C)C[C@H](O)[C@H](O[C@@H]9O[C@H](C(=O)O)[C@@H](O)[C@H](O)[C@H]9O)[C@@](C)(CO)C8[C@H](O)C[C@@]7(C)[C@]5(C)CC6)OC[C@H](O)[C@@H]4O)O[C@H]3C)OC[C@H]2O)[C@H](O)[C@H](O)[C@H]1O` (some centres undefined), the activity change, negative = inhibition is 3.71% [at 12.4 µM]. Consider `CC(=O)O[C@@]1(C)C[C@@H](O)[C@]2(O)C=CO[C@@H](O[C@@H]3O[C@H](CO)[C@@H](O)[C@H](O)[C@H]3O)[C@@H]21`, for which the Potency entry was “inactive”. In the case of `O=c1ccn(C2OC(CO)C(O)C2O)c(=O)[nH]1` (centres undefined), the Potency result is “inactive”. Turning to `CCNC(=O)[C@H]1O[C@H](n2cnc3c(NCC(c4ccccc4)c4ccccc4)nc(C(=O)NCCNC(=O)NC4CCN(c5ccccn5)CC4)nc32)[C@H](O)[C@@H]1O`, the Potency result was “inactive”.

For the molecule `O=C(/C=C/c1ccc(O)cc1)OC[C@]12O[C@H]1[C@@H](O)[C@@H]1C=CO[C@@H](O[C@@H]3O[C@H](CO)[C@@H](O)[C@H](O)[C@H]3O)[C@@H]12`, the Potency result is “inactive”.

Consider `O=C(NC[C@H](O)CN1CCc2ccccc2C1)c1cc(NC2COC2)ncn1`, for which the Potency entry was “inactive”. Consider `C[C@@H]1O[C@@H](O[C@H]2[C@H](O)[C@@H](C(=O)O)O[C@@H](O[C@H]3CC[C@@]4(C)C(CC[C@]5(C)C4CC=C4C6CC(C)(C)CC[C@]6(C(=O)O)CC[C@]45C)C3(C)C)[C@@H]2O[C@@H]2O[C@H](CO)[C@@H](O)[C@H](O)[C@H]2O)[C@H](O)[C@H](O)[C@H]1O` (some centres undefined), for which the Potency entry was “inactive”. With `CC1=C(C)C(=O)OC(C(C)C2C(O)CC3C4C5OC5C5(O)CC(OC6OC(CO)C(O)C(O)C6O)CC(O)C5(C)C4CCC32C)C1` (centres undefined), the Potency result is “inactive”. Turning to `C=C(C)C(=O)O[C@H]1C[C@@](C)(OC(C)=O)[C@@]2(O)CC[C@@](C)(O)[C@H](OC(C)=O)[C@@]23OC(=O)C(COC)=C13`, the Potency entry was “inactive”. Same read-out and setting: the value for `COc1ccc(C[C@H](N)C(=O)N[C@H]2[C@@H](O)[C@H](n3cnc4c(N(C)C)ncnc43)O[C@@H]2CO)cc1` was “inactive”. For `CC(=O)O[C@@H]1[C@H]2[C@@H](OC(=O)c3ccccc3)[C@@H](C)C[C@]2(O)[C@H](OC(C)=O)[C@@]2(C)[C@@H]3CC(C)(C)C(=O)[C@]3(OC(C)=O)C[C@@]12C`, the Potency entry is “inactive”. `CC(C)CC(=O)O[C@@H]1OC=C(CO[C@@H]2O[C@H](CO[C@@H]3O[C@H](CO)[C@@H](O)[C@H](O)[C@H]3O)[C@@H](O)[C@H](O)[C@H]2O)[C@H]2C[C@H](O)[C@@H](CO)[C@@H]12`: the Potency result was “inactive”.

In the case of `C=C1CC[C@@H]2[C@](C)(CO[C@@H]3O[C@H](CO)[C@@H](O)[C@H](O)[C@H]3O)CCC[C@@]2(C)[C@@H]1CCC1=CCOC1=O`, the Potency result was “inactive”.

On to `C=C1C(OC(C)=O)C(=O)C2C(C)(C)C(OC(C)=O)CCC2(C)C1CC(OC(C)=O)/C(C)=C/COC(C)=O` (centres undefined), for which the Potency entry was “inactive”.

Consider `COc1cc(/C=C/C(=O)OC2CC(OC(C)=O)C(OC(C)=O)C3C2CCC2C(=O)OC(c4ccoc4)CC23C)ccc1O[C@@H]1O[C@H](CO)[C@@H](O)[C@H](O)[C@H]1O` (some centres undefined), for which the Potency entry is “inactive”.
